The values below come from PubChem BioAssay (NCI).

This is part of a sample that, as a whole, favours compounds with a hit. Of some 83,000 tested, about 20% had one in any assay.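 Cell lines were cultured in 96-well plates, exposed to a single compound concentration, and assessed for percent growth 48 hours later.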 Calls of active or inactive are those of the source. Rule for the calls: active = growth percent below 10; inactive = the rest.

In the assay the test system is MDA-MB-468 breast. In words: NCI-60 one-dose screen, 48 h (100 = growth as untreated, 0 = no growth, -100 = all killed). Particulars: 10 µM unless noted.
For the compound `c1ccc(Cc2nn3cc(-c4ccccc4)nc3s2)cc1`, the growth is 101% (inactive).
Turning to `Cc1cc(NCc2cc(Nc3ccnc4cc(Cl)ccc34)ccc2F)nc(N2CCSCC2)n1`, the growth was -17.3% (active).
`O=C(CSc1nc2sc3c(c2c(=O)n1-c1ccc(Cl)cc1)CCCC3)Nc1nc(-c2cccc(Br)c2)cs1`: the growth was 65.1% (inactive).
The figure for `CC[n+]1c(/C=C/c2ccc(N3CCCC3)cc2)cccc1/C=C/c1ccc(N2CCCC2)cc1` is -85.8% (active); for `CCCCn1c(-c2ccc(O)cc2)cn2c3c(=O)[nH]c(=O)n(C)c3nc12` it is 43.4% (inactive).
Take `O=C(O)C1(Cc2cccc(Nc3nccs3)n2)CCC(Oc2cccc(Cl)c2F)CC1` (stereo not given): the growth was 33.4% (inactive).
The figure for `COc1ccc(Nc2nnc(SCc3ccccc3F)s2)cc1` is 55.9% (inactive); for `CC(C)=CCC[C@](C)(O)[C@H]1CC[C@]2(C)[C@@H]1CC[C@@H]1[C@@]3(C)CCC(NC(=O)c4ccccc4C(=O)O)C(C)(C)[C@@H]3CC[C@]12C` (stereo not given in full) it is 89.4% (inactive).
The figure for `CCCCCCCCCCC1CO1` (stereo not given) is 94.1% (inactive); for `Cc1cc(N2CCOCC2)nc(N(CCCNc2ccnc3cc(Cl)ccc23)Cc2ccco2)n1` it is 21.7% (inactive); for `CCN1CCN(c2nc(NCCCNc3ccnc4cc(Cl)ccc34)c3ccccc3n2)CC1` it is 29.1% (inactive).
The figure for `O=c1ccccc(-c2ccc(Br)cc2)c1O` is 12.3% (inactive).
For `NS(=O)(=O)c1ccc(C(=O)N=Nc2c(O)[nH]c3ccc(Cl)cc23)cc1`, the growth was 110% (inactive).
With `COc1cc(/C=N/n2c(CN3CCOCC3)nc3ccccc3c2=O)cc(OC)c1OC` the figure was 109% (inactive); with `COc1ccc(S(=O)(=O)NC2c3ccccc3CC2O)cc1OC` (stereo not given), 111% (inactive).
The figure for `Cc1cc(-c2ccc(N=Nc3c(C)nn(-c4ccc(S(=O)(=O)O)cc4)c3O)c(C)c2)ccc1N=Nc1ccc(O)c(C(=O)O)c1` is 113% (inactive); for `O=C1/C(=C\C(Cl)=C/c2ccc([N+](=O)[O-])cc2)SC(=S)N1CCc1ccc(O)cc1` it is -84.7% (active); for `COc1cccc(C=Nc2cc(C(C)C)c(O)cc2C)c1O` it is 95% (inactive).
For `N#Cc1cccc(CN2CCC3=C(C2)C(=O)N(Cc2ccc(Cl)cc2)C2=NCCCN23)c1`, the growth is -16.1% (active).
The figure for `CSc1nc2[nH]ncc2c(=O)[nH]1` is 92.6% (inactive); for `COc1cc2ncnc(Nc3cccc(Cl)c3F)c2cc1OC(=O)N1CCN(C)C[C@H]1C` it is -10.7% (active); for `Cc1cc2nc(C)c(C)nc2cc1C` it is 112% (inactive).
The figure for `CN1CCCCC1CCN1c2ccccc2Sc2ccc(Br)cc21` (stereo not given) is 32.1% (inactive); for `O=Cc1ccc(F)cc1` it is 91% (inactive).
The figure for `O=C(CCCCCCN1CC(=O)N2[C@@H](C3CC3)c3[nH]c4ccccc4c3C[C@H]2C1=O)NO` is 64.6% (inactive).
Turning to `COC(=O)[C@@]12CC=C(C)[C@]3(C[C@H](c4ccoc4)OC3=O)[C@H]1C=C[C@@H](O)[C@@]2(O)C(=O)OC`, the growth was 121% (inactive).
The figure for `Cc1cc(C)nc(NC(N)=NCCc2ccccc2)n1` is -3.56% (active); for `c1ccc(-c2nnn(-c3ccccc3)n2)cc1` it is 111% (inactive).
The figure for `C#C[C@]1(O)CC[C@H]2[C@@H]3CC=C4c5sc(Nc6cc(OC)ccc6OC)nc5CC[C@]4(C)[C@H]3CC[C@@]21C` is 9.15% (active).
Turning to `COc1ccc(Nn2c(SCC(=O)Nc3nc(-c4ccc(Cl)cc4)cs3)nc(C)c2C)cc1`, the growth was 26.2% (inactive).
The figure for `CC(O)CN1CCCCC1` (stereo not given) is 104% (inactive).
With `COc1cc(-c2nc3ccc(C)cc3[nH]2)ccc1OCc1nnc(-c2ccc(CC(C)C)cc2)o1` the figure was 116% (inactive); with `Cc1ccnc(Nc2nc3ccccc3[nH]2)n1`, 119% (inactive); with `C=C[C@]1(C)C=C2CC[C@@H]3C(C)(C)C(=O)CC[C@@]3(C)[C@@H]2CC1`, 110% (inactive).
Turning to `CN1CCN(c2ccc(Nc3nc(NCCCNS(=O)(=O)c4ccc(Cl)cc4)c4sccc4n3)cc2)CC1`, the growth is -47.7% (active).
With `Cc1cc2c(C(C)C)c(O)c(O)c(C=NCCCCC(=O)O)c2c(O)c1-c1c(C)cc2c(C(C)C)c(O)c(O)c(C=NCCCCC(=O)O)c2c1O`, the growth is 35.4% (inactive).
The figure for `CC[C@]12C=CCN3CC[C@@]4(c5cc([C@H]6CCC(=O)N6)c(OC)cc5N(C)[C@H]4[C@@](O)(C(=O)OC)[C@@H]1OC(C)=O)[C@@H]32` is 110% [2.5 µM] (inactive); for `O=C1CC[C@@H](C(=O)N[C@H]2CSSC[C@@H](C(=O)NCCc3ccccc3)NC(=O)[C@H](Cc3ccccc3)NC(=O)[C@@H]3CCCN3C(=O)[C@@H]3CCCN3C2=O)N1` it is 90.2% (inactive); for `C/C(=N\NC(N)=S)c1nc2ccc(Cl)cc2[nH]1` it is 44.2% (inactive).
Consider `CS(=O)(=O)c1ccc2c(c1)c1c(n2C(=O)c2ccc(Cl)cc2)CCCC1`, for which the growth was 27.7% (inactive).
